Source: PubChem BioAssay (EPA / NIEHS)
Active and inactive are the calls of the source. Rule for the calls: active = hit-call score of the fitted dose curve at least 0.9, where 1 is the maximum; inactive = score below 0.9.

Each compound was assayed on ABC Transporter (ABCB11), ABCB11 (gene 8647) (assay: LTEA_HepaRG_ABCB11: Life Technologies and Expression Analysis (LTEA) Assay for ABC Transporter (ABCB11) using HepaRG (AID 2283463)). Settings: mRNA level, 48 h; actives raise or lower the signal.
Method in brief: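 HepaRG, 48 h exposure, 8-pt half-log CRC top 100 uM, 0.5% DMSO vehicle, duplicates. Readout: TaqMan qRT-PCR of ABCB11 mRNA, housekeeping-normalized (ACTB/GAPDH/POLR2A). Bidirectional fit vs DMSO baseline.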

Row | Compound | outcome | AC50
1 | CC1=C2C[C@H]3[C@@H](CC=C4C[C@@H](O)CC[C@@]43C)[C@@H]2CC[C@]12O[C@@H]1C[C@H](C)CN[C@H]1[C@H]2C | inactive | 
2 | Cc1cc(O)ccc1Cl | inactive | 
3 | N#Cc1ccc(N(CC(N)=O)CC(F)(F)F)cc1C(F)(F)F |  | 0.353 µM (active)
4 | C1CC2OC2CC1C1CO1 (stereo unspecified) | inactive | 
5 | NS(=O)(=O)C(F)(F)C(F)(F)C(F)(F)C(F)(F)C(F)(F)C(F)(F)C(F)(F)C(F)(F)F |  | 7.12 µM (active)
6 | CC(c1ccc(O)cc1)(c1ccc(O)cc1)c1ccc(O)cc1 |  | 20.8 µM (active)
7 | Cc1cc2c3c(c1)C(c1ccccc1)=N[C@@H](NC(=O)c1ccncc1)C(=O)N3CC2 | inactive | 
8 | CN(C)CCO | inactive | 
9 | Cc1cc(-c2ccc(N)c(C)c2)ccc1N |  | 22.4 µM (active)
10 | O=C(NC(=O)c1c(F)cccc1F)Nc1cc(Cl)c(OC(F)(F)C(F)F)c(Cl)c1 |  | 50 µM (active)
11 | CN(C)c1nc(=O)n(C2CCCCC2)c(=O)n1C | inactive | 
12 | O=C(O)C(F)(F)C(F)(F)C(F)(F)C(F)(F)C(F)(F)C(F)(F)C(F)(F)C(F)(F)C(F)(F)F |  | 61 µM (active)
13 | O=C(NC(=O)c1cc(F)c(F)cc1Cl)Nc1cc(F)ccc1N1CCC(C(=O)O)CC1 |  | 2.05 µM (active)

Each compound was assayed on ABC Transporter (ABCC2), ABCC2 (gene 1244) (assay: LTEA_HepaRG_ABCC2: Life Technologies and Expression Analysis (LTEA) Assay for ABC Transporter (ABCC2) using HepaRG (AID 2283464)). Settings: mRNA level, 48 h; actives raise or lower the signal.
Method in brief: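 Differentiated HepaRG cells in serum-free induction medium exposed 48 h to eight half-log concentrations up to 100 uM, 0.5% DMSO, in duplicate. ABCC2 mRNA measured by qRT-PCR (TaqMan, Fluidigm), normalized to ACTB, GAPDH and POLR2A. Fitted in both directions against DMSO.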

Row | Compound | outcome | AC50
14 | CC1=C2C[C@H]3[C@@H](CC=C4C[C@@H](O)CC[C@@]43C)[C@@H]2CC[C@]12O[C@@H]1C[C@H](C)CN[C@H]1[C@H]2C | inactive | 
15 | CC#Cc1cc(C)nc(Nc2ccccc2)n1 | inactive | 
16 | CCC(C)(c1ccc(O)cc1)c1ccc(O)cc1 | inactive | 
17 | Cc1ccccc1CO[C@@H]1C[C@@]2(C(C)C)CC[C@]1(C)O2 |  | 75.1 µM (active)
18 | CCC(=O)O[C@H]1CC[C@H]2[C@@H]3CCC4=CC(=O)CC[C@]4(C)[C@H]3CC[C@]12C | inactive | 
19 | Oc1ccc(Cl)cc1Cl | inactive | 
20 | CCCCCCCCCc1ccc(O)cc1 | inactive | 
21 | ClC(Cl)=C(c1ccc(Cl)cc1)c1ccc(Cl)cc1 |  | 10.8 µM (active)
22 | O=S(=O)(O)C(F)(F)C(F)(F)C(F)(F)C(F)(F)C(F)(F)C(F)(F)F | inactive | 
23 | O=C(O)C(F)(F)C(F)(F)C(F)(F)C(F)(F)C(F)(F)C(F)(F)C(F)(F)C(F)(F)F |  | 82.7 µM (active)
24 | COS(=O)(=O)OC | inactive | 
25 | N#Cc1ccc(N(CC(N)=O)CC(F)(F)F)cc1C(F)(F)F | inactive | 
26 | CCC(C)(CC)c1cc(NC(=O)c2c(OC)cccc2OC)on1 |  | 6.13 µM (active)
27 | O=C(N[C@H]1CN2CCC1CC2)c1cc2ccoc2cn1 | inactive | 
28 | C1CC2OC2CC1C1CO1 (stereo unspecified) | inactive | 
29 | O=S(=O)(O)C(F)(F)C(F)(F)C(F)(F)C(F)(F)F | inactive | 

Row | Compound | outcome | AC50
30 | O=NN(c1ccccc1)c1ccccc1 | inactive | 
31 | NS(=O)(=O)C(F)(F)C(F)(F)C(F)(F)C(F)(F)C(F)(F)C(F)(F)C(F)(F)C(F)(F)F |  | 10.1 µM (active)
32 | CC(c1ccc(O)cc1)(c1ccc(O)cc1)c1ccc(O)cc1 |  | 81 µM (active)
33 | C=CC(N)=O | inactive | 
34 | Cc1cc2c3c(c1)C(c1ccccc1)=N[C@@H](NC(=O)c1ccncc1)C(=O)N3CC2 | inactive | 
35 | CN(C)CCO | inactive | 
36 | Nn1cnnc1 | inactive | 
37 | Cc1cc(-c2ccc(N)c(C)c2)ccc1N | inactive | 
38 | O=C(NC(=O)c1c(F)cccc1F)Nc1cc(Cl)c(OC(F)(F)C(F)F)c(Cl)c1 | inactive | 
39 | CN(C)c1nc(=O)n(C2CCCCC2)c(=O)n1C | inactive | 
40 | O=C(O)C(F)(F)C(F)(F)C(F)(F)C(F)(F)C(F)(F)C(F)(F)C(F)(F)C(F)(F)C(F)(F)F |  | 94.8 µM (active)
41 | c1cc2ccc3cccc4ccc(c1)c2c34 | inactive | 
42 | C=CC(=O)NCNC(=O)C=C |  | 16 µM (active)
43 | Clc1ccc(C(Cl)(Cl)Cl)cc1 | inactive | 
44 | O=C(NC(=O)c1cc(F)c(F)cc1Cl)Nc1cc(F)ccc1N1CCC(C(=O)O)CC1 | inactive | 

Each compound was assayed on Broad substrate specificity ATP-binding cassette transporter ABCG2 (Homo sapiens) (UniProt Q9UNQ0) (assay: LTEA_HepaRG_ABCG2: Life Technologies and Expression Analysis (LTEA) Assay for ABC Transporter (ABCG2) using HepaRG (AID 2283465)). Settings: mRNA level, 48 h; actives raise or lower the signal.
Sequence of Broad substrate specificity ATP-binding cassette transporter ABCG2 (Homo sapiens) (Q9UNQ0 whole entry, looked up): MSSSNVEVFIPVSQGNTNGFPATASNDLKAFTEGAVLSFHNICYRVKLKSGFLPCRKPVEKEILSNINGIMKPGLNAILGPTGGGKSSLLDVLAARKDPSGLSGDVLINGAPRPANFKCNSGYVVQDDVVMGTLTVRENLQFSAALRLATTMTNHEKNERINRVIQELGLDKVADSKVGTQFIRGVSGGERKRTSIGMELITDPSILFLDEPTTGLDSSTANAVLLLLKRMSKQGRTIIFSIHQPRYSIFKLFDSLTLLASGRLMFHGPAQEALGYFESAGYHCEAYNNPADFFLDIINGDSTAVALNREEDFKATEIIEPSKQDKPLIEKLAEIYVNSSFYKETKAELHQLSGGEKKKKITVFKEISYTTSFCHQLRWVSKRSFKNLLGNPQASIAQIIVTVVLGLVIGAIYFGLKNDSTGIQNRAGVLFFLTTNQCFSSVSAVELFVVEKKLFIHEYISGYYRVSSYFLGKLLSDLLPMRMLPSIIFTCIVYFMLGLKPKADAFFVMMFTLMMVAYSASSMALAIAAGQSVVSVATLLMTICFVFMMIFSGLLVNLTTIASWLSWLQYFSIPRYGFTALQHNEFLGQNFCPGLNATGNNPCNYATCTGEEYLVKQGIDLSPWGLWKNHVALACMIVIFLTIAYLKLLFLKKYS
Method in brief: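 HepaRG, 48 h exposure, 8-pt half-log series from 100 uM, 0.5% DMSO vehicle, duplicates. Readout: ABCG2 transcript by qRT-PCR (Fluidigm array), housekeeping-normalized; bidirectional curve fit relative to DMSO baseline.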

Row | Compound | AC50 | outcome
45 | CC1=C2C[C@H]3[C@@H](CC=C4C[C@@H](O)CC[C@@]43C)[C@@H]2CC[C@]12O[C@@H]1C[C@H](C)CN[C@H]1[C@H]2C | 12.1 µM (active) | 
46 | CC#Cc1cc(C)nc(Nc2ccccc2)n1 | 29.9 µM (active) | 
47 | CCC(C)(c1ccc(O)cc1)c1ccc(O)cc1 |  | inactive
48 | Cc1ccccc1CO[C@@H]1C[C@@]2(C(C)C)CC[C@]1(C)O2 |  | inactive
49 | CCC(=O)O[C@H]1CC[C@H]2[C@@H]3CCC4=CC(=O)CC[C@]4(C)[C@H]3CC[C@]12C |  | inactive
50 | Oc1ccc(Cl)cc1Cl |  | inactive
51 | CCCCCCCCCc1ccc(O)cc1 |  | inactive
52 | ClC(Cl)=C(c1ccc(Cl)cc1)c1ccc(Cl)cc1 | 8.74 µM (active) | 
53 | O=S(=O)(O)C(F)(F)C(F)(F)C(F)(F)C(F)(F)C(F)(F)C(F)(F)F |  | inactive
54 | Cc1cc(O)ccc1Cl |  | inactive
55 | O=C(O)C(F)(F)C(F)(F)C(F)(F)C(F)(F)C(F)(F)C(F)(F)C(F)(F)C(F)(F)F | 50 µM (active) | 
56 | COS(=O)(=O)OC |  | inactive
57 | N#Cc1ccc(N(CC(N)=O)CC(F)(F)F)cc1C(F)(F)F |  | inactive
58 | CCC(C)(CC)c1cc(NC(=O)c2c(OC)cccc2OC)on1 |  | inactive
59 | O=C(N[C@H]1CN2CCC1CC2)c1cc2ccoc2cn1 |  | inactive
60 | C1CC2OC2CC1C1CO1 (stereo unspecified) |  | inactive

Row | Compound | AC50 | outcome
61 | O=S(=O)(O)C(F)(F)C(F)(F)C(F)(F)C(F)(F)F |  | inactive
62 | O=NN(c1ccccc1)c1ccccc1 |  | inactive
63 | NS(=O)(=O)C(F)(F)C(F)(F)C(F)(F)C(F)(F)C(F)(F)C(F)(F)C(F)(F)C(F)(F)F | 3.42 µM (active) | 
64 | CC(c1ccc(O)cc1)(c1ccc(O)cc1)c1ccc(O)cc1 | 33.8 µM (active) | 
65 | C=CC(N)=O |  | inactive
66 | Cc1cc2c3c(c1)C(c1ccccc1)=N[C@@H](NC(=O)c1ccncc1)C(=O)N3CC2 | 10.1 µM (active) | 
67 | CN(C)CCO |  | inactive
68 | Nn1cnnc1 |  | inactive
69 | Cc1cc(-c2ccc(N)c(C)c2)ccc1N |  | inactive
70 | O=C(NC(=O)c1c(F)cccc1F)Nc1cc(Cl)c(OC(F)(F)C(F)F)c(Cl)c1 |  | inactive
71 | CN(C)c1nc(=O)n(C2CCCCC2)c(=O)n1C |  | inactive
72 | O=C(O)C(F)(F)C(F)(F)C(F)(F)C(F)(F)C(F)(F)C(F)(F)C(F)(F)C(F)(F)C(F)(F)F |  | inactive
73 | c1cc2ccc3cccc4ccc(c1)c2c34 | 4.08 µM (active) | 
74 | C=CC(=O)NCNC(=O)C=C |  | inactive
75 | Clc1ccc(C(Cl)(Cl)Cl)cc1 |  | inactive
76 | O=C(NC(=O)c1cc(F)c(F)cc1Cl)Nc1cc(F)ccc1N1CCC(C(=O)O)CC1 |  | inactive
